Shown are actives, neighbours in structure and some others; about 5.7% of the full set was active somewhere.
KB-V1 cytotox: qHTS assay for MDR1-selective chemotherapeutics: Primary screen using the drug-selected MDR subline cells KB-V1; KB-V1 MDR cells viability, CellTiter-Glo, 72 h; Potency, µM (series often up to 46.1 µM), hits mostly cytotoxic; 400,000 compounds, 3.4% hits; AID 1347076, 2019; note: nearly all actives have a fitted effect of over 60% in size
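Cells of the MDR subline KB-V1 are plated, dosed with compound at multiple concentrations, and incubated 72 h at 37 degrees C; CellTiter-Glo is then added and luminescence read after 10 min.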
KB-3-1 tox: qHTS assay for MDR1-selective chemotherapeutics: Primary screen using the parental adenocarcinoma cell KB-3-1 | KB-3-1 viability, CellTiter-Glo ATP luminescence, 72 h | Potency, µM (series often up to 46.1 µM), actives largely listed as cytotoxic | AID 1347075, 2019 | 400,000 compounds, 1.4% hits; note: nearly all actives have a fitted effect of over 60% in size
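Cytotoxicity in the drug-sensitive parental line KB-3-1 was scored as loss of CellTiter-Glo luminescence following 72 h incubation with compound. Values come from curve fitting of normalized concentration-response data.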
HT1080 IDH1KD tx: qHTS for induction of synthetic lethality in tumor cells producing 2HG: qHTS for the HT-1080-IDH1KD cell line | HT-1080 IDH1 knockdown viability, ATP luminescence, 48 h | Potency, µM (series often up to 46.1 µM), usual class: cytotoxic | 360,000 compounds, 2% hits | AID 686971, 2013
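Cytotoxicity counter-line: IDH1KD HT-1080, 48 h, CellTiter-Glo. Curves classed by r2, magnitude and activity.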
HT1080NT lethal: qHTS for induction of synthetic lethality in tumor cells producing 2HG: qHTS for the HT-1080-NT fibrosarcoma cell line; Potency, µM (doses to about 46.1 µM), most hits filed as cytotoxic; HT-1080-NT fibrosarcoma viability, CellTiter-Glo ATP luminescence, 48 h; 360,000 compounds, 1.6% hits;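 note: NT is the 2HG producing partner of a matched IDH1 knockdown line; nearly all actives have a fitted effect of over 55% in size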
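Compounds were tested in concentration-response format on HT-1080-NT cells for 48 hours at 37 degrees C. Cell viability came from CellTiter-Glo luminescence; curves were classified by r2, response magnitude and activity.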
Hits are given with their value; – = inactive; ? = inconclusive; · = no result shown; [ ] = another dose, or the depositor's remark. Calls come from the whole dose curve; as a rule, active = well fitted curve in the direction sought with a large enough effect; inconclusive = small, poorly fitted or top-dose-only effect, or another doubt; inactive = no such curve, though single readings can be large; an effect the other way counts as inactive or inconclusive.

SMILES	KB-V1 cytotox	KB-3-1 tox	HT1080 IDH1KD tx	HT1080NT lethal
COc1ccc(-c2nn(-c3ccccc3)cc2C2NC(=O)NC(C)=C2C(=O)OC(C)C)cc1Cl (configuration not stated)	–	?	·	·
CC(Oc1cccc(Cl)c1)C(=O)Nc1ccc(N2CCOCC2)cc1N1CCOCC1 (configuration not stated)	16µM	–	–	–
CCCCCC(=O)N1C[C@H](O)[C@@H](n2cc(-c3ccc(F)cc3)nn2)C[C@@H]1c1ccc(Cl)cc1	–	?	?	?
O=C(Nc1ccn(CCCN2CCN(Cc3cccc4ccccc34)CC2)c(=O)n1)OCc1ccccc1	18.4µM	?	–	?
O=c1[nH]c(S)nc2sc3c(c12)CCCC3	–	–	–	–
Cc1ccnc(NC(=S)N2CCN(c3ccc(O)cc3)CC2)c1	–	–	·	·
CCSc1nc2c(c(=O)[nH]c(=O)n2C)n1Cc1ccc(Cl)cc1	7.31µM	?	–[9.24 µM]	–
CSc1nccc(-c2nn(-c3ccc(C)cc3)ccc2=O)n1	2.9µM	5.2µM	8.2µM	?
Cc1ccc(NC(=O)CCNC(=O)c2ccc([N+](=O)[O-])cc2)cc1C	–	–	–	–
O=C(Nc1c(C(=O)N2CCN(c3ccccc3F)CC2)oc2ccccc12)c1ccc(Br)o1	–	–	·	·
O=c1[nH]c(CN2CCN(c3ccc([N+](=O)[O-])cc3)CC2)nc2ccsc12	18.4µM	16.4µM	–	–
CC(C)CC(=O)NC(Nc1ccc([N+](=O)[O-])cc1)C(Cl)(Cl)Cl (configuration not stated)	18.4µM	?	–	?
Cc1cccc(NC2=C(NC(=O)c3ccccc3)C(=O)c3ccccc3C2=O)c1	15µM	–	?	?
O=C(c1cccs1)N(Cc1ccco1)c1ccc(O)cc1	–	–	·	·
